Data from PubChem BioAssay (NCATS).
Results filed as inconclusive are left out. The source made the active and inactive calls. Calls come from the whole dose curve; as a rule, active = well fitted inhibition curve with a large enough effect; inconclusive = small, poorly fitted or top-dose-only effect; inactive = flat fitted curve, though single readings scatter.

Columns and labels:
[1] = system: CRL-7250; test: Cytotoxic Profiling of Annotated Libraries Using Quantitative High-Throughput Screening (AID 1296008); settings: Five cell lines viability, CellTiter-Glo ATP luminescence, 48-72 h; max response: hits give low values; for max response: % is set by controls: 0 for no effect and ±100 for the full control effect
Method in brief: (§1)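 Cytotoxicity was measured as CellTiter-Glo ATP luminescence, read after 10 min at room temperature. Compound treatment of the cells lasted 48 or 72 hr at 37 degrees Celsius in a qHTS format.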

[2] = system: HaCat; test: as above; settings: Five cell lines viability, CellTiter-Glo ATP luminescence, 48-72 h; max response: hits give low values
Method in brief: as §1

[3] = system: KB-3-1; test: as above; settings: Five cell lines viability, CellTiter-Glo ATP luminescence, 48-72 h; max response: hits give low values
Method in brief: as §1

[4] = system: NIH3T3; test: as above; settings: Five cell lines viability, CellTiter-Glo ATP luminescence, 48-72 h; max response: hits give low values
Method in brief: as §1

[5] = system: HACAT; test: qHTS assay to identify novel small-molecules to repurpose for Merkel cell carcinoma treatment (AID 1296009); settings: MCC and control cell lines, CellTiter-Glo viability, 72 h; at 44.8 µM (top of the series) unless noted
Method in brief: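 Cell viability measured by CellTiter-Glo following 72 hr compound treatment at 37 degree celsius, with NPC and MIPE libraries tested in 8- and 11-point concentration series.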

[6] = system: P93_24; test: qHTS profiling for inhibitors of Plasmodium falciparum proliferation (AID 504749); note: potency is the fitted concentration of half-maximal effect; settings: P. falciparum in erythrocytes, SYBR Green DNA, 72 h; series mostly up to 28.7 µM
Method in brief: (§2)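 In a 72 h erythrocytic culture (37 C, humidified, 5% CO2) at 2.5% hematocrit and 0.3% starting parasitemia, compounds were tested; SYBR Green I in detergent lysis buffer stained parasite DNA overnight.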

[7] = system: P94_40; test: as above; settings: P. falciparum in erythrocytes, SYBR Green DNA, 72 h
Method in brief: as §2

[8] = system: PAD; test: as above; settings: P. falciparum in erythrocytes, SYBR Green DNA, 72 h; series mostly up to 28.7 µM
Method in brief: as §2

[9] = system: PC49; test: as above; settings: P. falciparum in erythrocytes, SYBR Green DNA, 72 h; series mostly up to 28.7 µM
Method in brief: as §2

[10] = system: TAB165; test: as above; settings: P. falciparum in erythrocytes, SYBR Green DNA, 72 h; series mostly up to 28.7 µM
Method in brief: as §2

[11] = system: W2; test: as above; settings: P. falciparum in erythrocytes, SYBR Green DNA, 72 h; series mostly up to 28.7 µM
Method in brief: as §2
Note: nearly all actives have a fitted effect of over 60% in size.

C/C=C/C=C/C(=O)O[C@@H]1C=C2COC(=O)[C@]2(O)[C@@]2(C)CCCC(C)(C)[C@H]12
inactive: max response [1] -1.83% | outcome [2] | max response [3] 0.722% | outcome [4] | outcome [5]

COc1c(CCC(=O)O)cccc1O[C@@H]1O[C@H](CO)[C@@H](O)[C@H](O)[C@H]1O
inactive: outcome [1] | outcome [2] | max response [3] 0.734% | max response [4] 0.319% | outcome [5]

COc1ccccc1OCCN1CC(COc2cccc3[nH]c4ccccc4c23)OCC1=O (centres undefined)
inactive: outcome [1] | outcome [2] | max response [3] -7.07% | outcome [5]

Cc1c(NC(=O)c2cc3c(s2)CCCC3)cccc1-c1cn(C)c(=O)c(Nc2ccc(C3C(=O)N(C)CCN3C)cc2)n1 (centres undefined)
inactive: max response [1] -5.13% | outcome [2] | outcome [3] | outcome [5]

COc1ccc2c(NC(=O)Nc3cccc(C(F)(F)F)n3)ccnc2c1
inactive: max response [1] -17.8% | outcome [2] | outcome [3] | max response [4] -6.75% | outcome [5]

CCc1ccc(-c2nc(CSCC(=O)NCCc3ccccc3)c(C)o2)cc1
inactive: max response [1] 2.64% | outcome [2] | max response [3] -10.3% | max response [4] -12.1% | outcome [5]

CN1CCN(c2ccc(-c3cccc(CN4CCOCC4)c3)cc2NC(=O)c2c[nH]c(=O)cc2C(F)(F)F)CC1
inactive: max response [1] -6.65% | outcome [2] | outcome [3] | max response [4] -7.39% | outcome [5]

CCN(CC)CCCCCCNc1cc(OC)cc2c(C)ccnc12
inactive: max response [1] -13.4% | outcome [2] | max response [3] -5.11% | outcome [5]

CNCCCC1(c2ccccc2)OC(C)(C)c2ccccc21 (centres undefined)
inactive: max response [1] 3.46% | outcome [2] | max response [3] -1.28% | outcome [4] | outcome [5]

CC(C)(F)CC(NC(c1ccc(-c2ccc(S(C)(=O)=O)cc2)cc1)C(F)(F)F)C(=O)NC1(C#N)CC1 (centres undefined)
inactive: max response [1] -1.34% | outcome [2] | outcome [3] | outcome [4] | outcome [5]

O=C(NCCCN1CCC2(CC1)OCc1ccccc12)[C@H]1CCCN1Cc1ccccc1
inactive: outcome [1] | outcome [2] | max response [3] -7.1% | max response [4] 4.93% | outcome [5]

Cc1ccc(OC[C@H](O)[C@H](C)NC(C)C)c2c1CCC2
inactive: max response [1] -3.77% | outcome [2] | max response [3] 5.3% | max response [4] 0.0465% | outcome [5]

CN(C)c1cccc(Oc2cnc(Nc3cccc(O)c3)nc2)c1
inactive: max response [1] 4.02% | outcome [2] | outcome [3] | outcome [5]

CCC(C)/C=C(C)/C=C/C1=CC2=C(Cl)C(=O)C(C)(OC(C)=O)C(=O)C2(O)C(OC)O1 (centres undefined)
inactive: outcome [1] | outcome [2] | outcome [3] | outcome [4] | outcome [5] inactive [at 17.4 µM]

N[C@@H]1c2cccnc2[C@H](OC(=O)N2CCC(n3c(=O)[nH]c4ncccc43)CC2)CC[C@H]1c1cccc(F)c1F
inactive: max response [1] -0.901% | outcome [2] | max response [3] 4.19% | outcome [4] | outcome [5]

COC1C(OC(=O)/C=C/C=C/C=C/C=C/C(=O)O)CCC2(CO2)C1C1(C)OC1CC=C(C)C (centres undefined)
active: Potency [6] 0.0251 µM | Potency [7] 0.0251 µM | Potency [8] 1.41 µM | Potency [10] 0.0316 µM | Potency [11] 0.0107 µM
inactive: Potency [9] | max response [1] -15.2% | max response [2] -3.3% | outcome [3] | max response [4] 0.0729%

Cc1ccccc1CN1CCn2c1nc1c(c2=O)CN(Cc2ccccc2)CC1
inactive: max response [1] 1.02% | outcome [2] | max response [3] -11.6% | outcome [5]

COc1ccc(CCO[C@@H]2O[C@H](CO[C@H]3OC[C@](O)(CO)[C@H]3O)[C@@H](OC(=O)/C=C/c3ccc(O)c(O)c3)[C@H](O[C@@H]3O[C@@H](C)[C@H](O)[C@@H](O)[C@H]3O)[C@H]2O)cc1OC
inactive: max response [1] -14.2% | outcome [2] | max response [3] 2.16% | max response [4] -1.58% | outcome [5] inactive [at 17.4 µM]

Cc1[nH]c(/C=C2\C(=O)Nc3cc(-c4ccccc4)ccc32)c(C)c1CCC(=O)O
inactive: max response [1] -17.7% | outcome [2] | max response [3] -8.26% | outcome [5]

COC(=O)C[C@H]1C(C)(C)[C@H](OC(=O)c2ccccc2)C2CC3=C4CC(=O)O[C@@H](c5ccoc5)[C@]4(C)CCC3[C@@]1(C)C2=O (some centres undefined)
inactive: max response [1] -6.86% | outcome [2] | max response [3] 0.65% | max response [4] 0.65% | outcome [5] inactive [at 17.4 µM]

O=c1[nH]c2ccccc2n1CCN1CCN(c2cccc(C(F)(F)F)c2)CC1
inactive: outcome [1] | outcome [2] | max response [3] -13.2% | outcome [4] | outcome [5]
